The nature of test [1]: GFP-Q80 aggregate reduction, neuronal-like cells, cell-based, NGF-treated PC12, GFPQ80 (AID 1614).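 Further: lower means fewer inclusions and 0 means no inclusions at all.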 The note with it: PC12 NGF-treated GFP-polyQ80 inclusion reduction.
Test [2] in a line: compounds altering circadian rhythm period length – cell-based, LOPAC library, luminescence reporter (AID 2774; call rule not given here;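 further: values are relative to mean of DMSO wells on each plate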). The note with it: circadian reporter cells, at 7 µM, actives lie on both sides.
For test [3], the system named is Hepatitis C virus NS3 helicase. As to the kind of experiment: blockers of NS3h binding to ssDNA – biochemical, fluorescence polarization, LOPAC1280 library, primary screen (AID 687035; in the data active means inhibition above about 37%). The note with it: Purified HCV NS3 helicase, Cy5-dT15 ssDNA binding fluorescence polarization; stronger effect = higher value; concentration not given here. In general terms: Polarisation of emitted light reports the rotation of a fluorescent probe.

Test [4] is described as follows: compounds altering Cy5-DNA-NS3h complex signal – biochemical, LOPAC1280, artefact control for HCV NS3 helicase inhibitor project (AID 687037; call rule not given here). The note with it: Cy5-DNA-NS3h complex fluorescence interference counterscreen. A general note: A counterscreen serves to expose hits that act by an unwanted route or on another target.
A short description of test [5]: viability loss in pontine glioma line – cell-based, SU-DIPG-XVII, MIPE5.0, CellTiter-Glo, qHTS, dose response (AID 1347060; cut-off not given, nearly all actives have AC50 up to about 26 µM). The note with it: CellTiter-Glo ATP luminescence. (In general: In ATP-based viability assays light output follows the ATP content of the culture.)
A short description of test [6]: viability loss in pontine glioma line – cell-based, SU-DIPG-XIII, MIPE4.0, CellTiter-Glo, qHTS, dose response (AID 1347061; cut-off not given, nearly all actives have AC50 up to about 37 µM;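 further: cells exposed to compound for 48 hours before readout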). The note with it: CellTiter-Glo ATP luminescence.
Test [7] is described as follows: viability loss in pontine glioma line – cell-based, JHH-DIPG-1, MIPE4.0, CellTiter-Glo, qHTS, dose response (AID 1347062; cut-off not given, nearly all actives have AC50 up to about 27 µM). The note with it: JHH-DIPG-1 viability, CellTiter-Glo ATP luminescence.
Test [8] in a line: growth inhibition of DIPG cells – cell-based, MIPE4.0 library, CellTiter-Glo luminescence, qHTS (AID 1347066; cut-off not given, nearly all actives have AC50 up to about 30 µM;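 further: cells exposed to compound for 48 hours before readout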). The note with it: SU-DIPG-VI viability, CellTiter-Glo ATP luminescence.
Test [9] is described as follows: JHH-DIPG-1 glioma cell viability, MIPE5.0 library, CellTiter-Glo luminescence, qHTS (AID 1347067; cut-off not given, nearly all actives have AC50 up to about 26 µM;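 further: cells exposed to compound for 48 hours before readout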). The note with it: JHH-DIPG-1 glioma viability, CellTiter-Glo ATP luminescence.
Test [10] can be described thus: growth inhibition of DIPG cells – cell-based, MIPE5.0 library, qHTS (AID 1347068; cut-off not given, nearly all actives have IC50 up to about 30 µM). The note with it: SU-DIPG-XXV viability.
A short description of test [11]: blockers of cellular phospholipid synthesis – cell-based, LOPAC library, screen 4, primary screen (AID 1347384; call rule not given here). The note with it: animal cells, phospholipid biosynthesis inhibition screen; at 10 µM.
Test [12] can be described thus: viability loss in pontine glioma line – cell-based, SU-DIPG-XXV, MIPE5.0, CellTiter-Glo, qHTS, dose response (AID 1347065; cut-off not given, nearly all actives have AC50 up to about 26 µM;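 further: cells exposed to compound for 48 hours before ATP readout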). The note with it: CellTiter-Glo ATP luminescence.
Test [13] can be described thus: growth inhibition, single agent or in combination, cell-based, chromothripsis tumors, cisplatin or BGB combos (AID 1671449).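 Further: cells exposed for 96 hours; 0% = vehicle DMSO and 100% = killing by high DMSO.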 The note with it: LFS_MB_P medulloblastoma cells.
The nature of test [14]: growth inhibition, single agent and combos, cell-based, chromothripsis tumors, cisplatin or BGB combos (AID 1671450).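 Further: cells exposed to compound for four days; 0% = vehicle DMSO and 100% = cell killing by high DMSO.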 The note with it: HDN33 neuroblastoma cells, stronger effect = higher value.
Test [15] is described as follows: growth inhibition, single agents and combos, LFS_MB_1R, cell-based, cisplatin or BGB combos, synergistic combos for chromothripsis tumors (AID 1671452).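 Further: cells exposed for 96 hours before readout.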 The note with it: LFS_MB_1R medulloblastoma cells, stronger effect = higher value.
Test [16] is described as follows: growth inhibition, single agents and combos, HTB85, cell-based, BGB or cisplatin IC20 combos, synergistic combos for chromothripsis tumors (AID 1671453).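 Further: cells exposed for 96 hours before readout; 0% = vehicle DMSO and 100% = high DMSO killing control.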 The note with it: HTB85 osteosarcoma cells, drug combinations, stronger effect = higher value.
A short description of test [17]: growth inhibition, MDA-MB-436, cell-based, BGB or cisplatin combos, synergistic combos for chromothripsis tumors (AID 1671458; call rule not given here;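 further: cells exposed for 96 hours; 0% = vehicle DMSO and 100% = killing by high DMSO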). The note with it: MDA-MB-436 breast carcinoma growth inhibition, drug combinations, stronger effect = higher value.
Test [18] in a line: BT084 cell growth, single and combined drugs, ICGC_MB145, cisplatin and BGB IC40 combos (AID 1671461).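 Further: cells exposed to drugs for 96 hours; 0% = vehicle DMSO and 100% = high DMSO full killing control.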 The note with it: BT084 medulloblastoma cells, drug combinations, stronger effect = higher value.
The nature of test [19]: RCMB18 cell growth, single agent and combined, cisplatin and BGB IC40 combos (AID 1671462).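 Further: cells exposed to compound for four days.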 The note with it: RCMB18 medulloblastoma cells, stronger effect = higher value.
A short description of test [20]: CRL1545 cell growth, single agent and combined, cisplatin and BGB IC20 combos (AID 1671464).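 Further: cells exposed to compound for 96 hours before readout; 0% = vehicle DMSO and 100% = high DMSO killing control.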 The note with it: CRL1545 osteosarcoma cells, stronger effect = higher value.
Setting [21] is: measured here: combination with BGB IC40, at 0.05 µM.
[22] abbreviates: measured here: with BGB IC20 combination, at 0.5 µM.
[23] abbreviates: measured here: with cisplatin IC20 combination, at 0.5 µM.
Where [24] appears, read: measured here: combination with cisplatin, at 0.5 µM.

Inconclusive results are not listed. Active and inactive are the calls of the source. Unless noted, no stated cut-off is given here; in the data, active means inhibition above about 80%; inactive means the rest.

By inhibition is commonly meant the change of the read-out against control, counted positive when it falls. `O=c1[nH]cnc2[nH]ncc12` yielded an inclusion score in test [1] of 2. Moreover, the period change in test [2] was 0.19 h (inactive). For the same compound, the inhibition in test [3] was -4% (inactive). Moreover, the fluorescence ratio (interference) in test [4] was 0.9 (inactive). The compound was called inactive in test [5], in [6], in test [7], in test [8], in [9] and in test [10]. For the same compound, in test [11], the call was inactive.

In turn, `CCCc1cc(=O)[nH]c(=S)[nH]1` had an inclusion score in [1] of 2. Besides, the compound was called inactive in [5], in test [6], in test [7], in [12] and in test [8].

In the case of `O=C(O)CCCc1ccccc1`, the inhibition in test [13] (at 0.5 µM, stronger effect = higher value) is -32.4% (inactive); in test [13] (measured here: combination with BGB IC20, at 0.005 µM), -18.8%; in test [13] (measured here: combination with BGB IC40, at 0.005 µM), -12.3%; in [13] (setting [21]), -22.2%; in test [13] (measured here: combination with cisplatin, at 0.5 µM, stronger effect = higher value), -35%; in test [13] (measured here: combination with cisplatin, at 5 µM, stronger effect = higher value) it was -11.6%. The inhibition in test [14] (BGB combo, at 5 µM) is -16.9%; in test [14] (at 0.5 µM), -18.6% (inactive); in [14] (cisplatin combo, at 5 µM), 0.505%; in [14] (setting [22]) it was -6.08%; in test [14] (setting [23]), -19.1%; in test [14] (single agent, at 5 µM), -3.58%. The inhibition in test [15] (at 0.5 µM) is -18.6% (inactive); in test [15] (setting [21]), -25.4%; in test [15] (setting [24]), -26.8%; in test [15] (measured here: combination with cisplatin, at 5 µM), -16.2%; in [16] (at 0.5 µM) it was -13.7% (inactive); in [16] (measured here: with BGB IC20, at 0.5 µM), -24.4%. For the same compound, the inhibition in [16] (measured here: with BGB IC20, at 5 µM) was -45.4%; in test [16] (measured here: with cisplatin IC20, at 0.5 µM), -14.6%; in [16] (measured here: with cisplatin IC20, at 5 µM), -12.8%; in test [16] (single agent, at 5 µM), -16.3%; in test [17] (at 0.5 µM), -11.5% (inactive); in test [17] (measured here: BGB combination, at 0.5 µM), -6.89%. For the same compound, the inhibition in test [17] (measured here: BGB combination, at 5 µM) was -6.08%; in test [17] (measured here: cisplatin combination, at 0.5 µM) it was -24.1%; in test [17] (measured here: cisplatin combination, at 5 µM), -11.2%; in test [18] (at 0.5 µM) it was -24.2% (inactive); in test [18] (cisplatin combination, at 0.5 µM), 2.11%; in [18] (cisplatin combination, at 5 µM), -2.13%. Besides, the inhibition is -5.38% in test [18] (measured here: BGB IC40 combination 0.05 uM, at 0.05 µM); -9.5% in test [18] (single agent, at 5 µM); -15.3% (inactive) in test [19] (at 0.5 µM); -6.28% in test [19] (cisplatin combo, at 5 µM); -18% in [19] (measured here: BGB IC40 combination, at 0.05 µM); -7.69% in test [19] (setting [24]). For the same compound, the inhibition in test [19] (single agent, at 5 µM) is 28.4%; in [20] (at 0.5 µM) it was -23.7% (inactive); in test [20] (setting [22]) it was -4.31%; in test [20] (setting [23]), -36.4%; in test [20] (single agent, at 0.05 µM), -12.3%; in test [20] (single agent, at 5 µM), 9.33%.

The record behind these values is PubChem BioAssay.
